The structures appear in SMILES notation. Hit rate of the full screen: of about 410,000 compounds, about 260 (0.063%) were called active. Roughly 2% stayed inconclusive and do not appear here. For the sample, actives were picked, then their nearest neighbours and some compounds at random. Values without a mark were called inactive. The call rests on the fitted dose curve; in most records, active means well fitted activation curve with a large enough effect; inconclusive means small, poorly fitted or top-dose-only effect; inactive means no such curve, though single readings can be large or run the other way.

The text below walks through data of PubChem BioAssay AID1347071 (National Center for Advancing Translational Sciences (NCATS), 2019).

The assay can be described thus: qHTS for compounds that reverse cellular toxicity of Amyloid beta (A-beta) peptide in yeast: Primary Screen. Further: nearly all actives have a fitted effect of over 55% in size. The note with it: yeast expressing A-beta42, growth rescue, OD600, 48 h; series mostly up to 46.1 µM; growth rescue: at the top concentration. The source says:
The A-beta peptide is produced by the processing of the amyloid precursor protein (APP) by two proteases, beta and gamma secretases. […] A-beta42 is regarded as the most amyloidogenic form due to its hydrophobicity; however, precisely how A-beta42 induces neurotoxicity is unclear. To understand further this biology and its potential therapeutic implications for human neurodegenerative disease, a quantitative high-throughput screen for compounds that reverse the cellular toxicity of the A-beta peptide was developed. A yeast based screen was used because it recapitulates the salient feature of protein mis-folding disorder accurately. This cell-based phenotypic screen provides a significant, unbiased advantage by letting the compounds and models inform us which proteins or pathways are most relevant. The ideal chemical candidates would therefore have activity in both our primary yeast and secondary neuronal toxicity assays, as well as in mouse models. They will be valuable tools for dissecting diverse protein homeostasis pathologies and could potentially become the focus for future pre-clinical development. For this luminescence assay, inhibition of A-beta rescues the toxic effect in the yeast cell, resulting in increase of signals and the desired phenotype of "Activator". This screen is run against the Molecular Libraries Small Molecule Repository (MLSMR) and the NCGC Sytravon Library Collection.
NIH Chemical Genomics Center [NCGC]
NIH Molecular Libraries Probe Centers Network [MLPCN]
Assay Submitter (PI): Susan Lindquist, Whitehead Institute, Massachusetts Institute of Technology
[1] Vassar R,et al (1999). Beta-secretase cleavage of Alzheimer's amyloid precursor protein by the transmembrane aspartic protease BACE. Science. 286: 735-741.
[2] Yan R, et al (1999). Membrane-anchored aspartyl protease with Alzheimer's disease beta-secretase activity. Nature. 402: 533-536.
Two and a half microliter / well of yeast growth medium were dispensed in a 1536 assay plate. Compounds were pinned using the Kalypsys robotic system followed by addition of 2.5 uL / well yeast solution. The assay plates were incubated at 30 C. After 48 hr, the absorbance signal at 600 nm was obtained using the PerkinElmer ViewLux plate reader to assess yeast growth. The data was normalized to the positive control of an equimolar mixture of ferric chloride (FeCl3) and clioquinol and to the negative control DMSO.
In general terms: Quantitative high-throughput screening tests each substance at several concentrations.
For the compound `Cc1cccc(NC(=O)C2CCCN2S(=O)(=O)c2cccc3nsnc23)c1C` (configuration not stated), the “growth rescue” value was -2.47%.

Regarding `COc1cc(-c2noc(-c3ccc(N4CCCC4)c([N+](=O)[O-])c3)n2)cc(OC)c1OC`, the “growth rescue” value is -0.0152%.

On to `O=C(NC1CC(=O)N(c2ccc(Cl)cc2)C1)C1CCCC1` (configuration not stated), for which the “growth rescue” value was -12.4%.

For the compound `CCOC(=O)c1c(NC(=O)CSc2cn(CCNC(=O)c3cccc(C(F)(F)F)c3)c3ccccc23)sc2c1CCC2`, the “growth rescue” value was -8.29%.

With `CCCCn1c(=N)c(S(=O)(=O)c2ccccc2)cc2c(=O)n3cccc(C)c3nc21`, the “growth rescue” value was 0.43%.

For `Fc1ccc(Nc2nc(SCc3ccccc3Cl)nc3ccccc23)cc1`, the “growth rescue” value is -45.3%.

In the case of `Cc1ccc(S(=O)(=O)c2nc(-c3cccs3)oc2N2CCCCC2)cc1`, the “growth rescue” value was -18.9%.

For `CCOC(=O)c1nnn(CC(=O)NC(=O)Nc2ccccc2F)c1C(=O)OCC`, the “growth rescue” value is -5.8%.

On to `FC(F)(F)c1ccccc1Cc1c(-c2ccccc2)nc2c3ccccc3ccn12`, for which the Potency is 12.6 µM (active).

Take `CCCNc1ncnc2c1c(-c1ccccc1)cn2-c1ccc(OCC)cc1`: the “growth rescue” value is -18.2%.

Take `CCOC(=O)C1CCN(C(=O)CSc2c3c(nc4ccc(Cl)cc24)CCCC3)CC1`: the “growth rescue” value is -29.2%.

Take `COc1ccc(C2=NC(c3ccncc3)=Nc3ccc(Br)cc3N2)cc1`: the “growth rescue” value was -13.2%.

Regarding `CCS(=O)(=O)N1CCc2cc(C(=O)NCc3ccc(OC)cc3)ccc21`, the “growth rescue” value was -14%.

As for `COC(=O)c1ccc(C2C(C(=O)Nc3ccccc3)=C(C)Nc3nc4ccccc4n32)cc1` (configuration not stated), the “growth rescue” value is -12.9%.

Turning to `O=C(/C=C/c1ccccc1)N1CCN(Cc2cc(=O)n3nc(-c4ccccc4F)sc3n2)CC1`, the “growth rescue” value was -4.83%.

With `COCCn1c(CCC(=O)Nc2cc(C)ccc2C)nc2cccnc21`, the “growth rescue” value is -14.8%.

With `N#Cc1nc(/C=C/c2ccc(F)cc2)oc1NC1CCCCC1`, the “growth rescue” value is -13%.

For the compound `Cc1cccc(OCCSc2nc3ccccc3n2CC(=O)N2CCCCC2)c1C`, the “growth rescue” value was -18.2%.

On to `CC(=O)N1CCCc2ccc(NS(=O)(=O)c3ccc(F)cc3F)cc21`, for which the “growth rescue” value was -11.4%.

For the compound `COc1cccc(NC(=O)CSC2=Nc3ccccc3C3=NC(CC(=O)NC4CCCCC4)C(=O)N23)c1` (configuration not stated), the “growth rescue” value was -14.8%.

Consider `Cc1ccc(OCCn2c(CNc3ccccc3C)nc3ccccc32)cc1`, for which the “growth rescue” value is 15.5%.

For `COc1ccc(C2C(=O)N(C3CCCCC3)CC(=O)N2Cc2ccccc2Cl)cc1OC` (configuration not stated), the “growth rescue” value was -19.9%.

As to `COc1cc(CNCCSc2nnnn2C)ccc1OCc1ccc(Cl)cc1Cl`, the “growth rescue” value was -20.7%.

As for `Cc1ccc(Oc2c(C(F)(F)F)oc3c(CN4CCCCC4)c(O)ccc3c2=O)cc1`, the “growth rescue” value was 1.02%.

As to `Cc1ccc(C(=O)Nc2ccc3[nH]c(=O)c(=O)[nH]c3c2)cc1`, the “growth rescue” value was -7.86%.

Turning to `Cc1nn(CC(=O)NCCc2ccccc2)c(=O)c2c1sc1ccccc12`, the “growth rescue” value is -2.97%.

As for `CCc1cc2c(cc3c(=O)n(CC(=O)NCc4cccc(Cl)c4)nc(CC)n32)s1`, the “growth rescue” value is -1.66%.

Take `COc1ccc(CNC(=O)Cc2coc3ccc(C(C)C)cc23)cc1`: the “growth rescue” value is 10.5%.

For the compound `O=C(Nc1c(C(=O)N2CCN(c3ccc(F)cc3)CC2)oc2ccccc12)c1ccco1`, the “growth rescue” value is 10.3%.

For the compound `CCCN(CCC)C(=O)C1CCCN(c2ncnc3c2nc2n3CCCCC2)C1` (configuration not stated), the “growth rescue” value is -15.7%.

For the compound `CCOCCCn1c(SCC(=O)Nc2ccc(CC)cc2)nc2ccccc2c1=O`, the “growth rescue” value was -1.09%.

As for `Cc1ccc(-c2nc3ccccn3c2Nc2c(C)cccc2C)o1`, the “growth rescue” value is -15.5%.

As for `Cc1ccc(C)c(Nc2nnc(-c3ccc(C)c(S(=O)(=O)N4CCCCC4)c3)c3ccccc23)c1`, the “growth rescue” value is -13.4%.

Consider `COc1ccc(OC)c(-c2noc(N3CCN(c4cc(Cl)ccc4C)CC3)n2)c1`, for which the “growth rescue” value was 11%.

With `COc1ccc(NC(=O)NC(C)c2c(-n3cccc3)sc(C)c2C)cc1OC` (configuration not stated), the “growth rescue” value is -4.32%.

For the compound `CCOc1ccc(CNC(=O)c2cc(=O)[nH]c3ccc(S(=O)(=O)N4CCCCC4)cc23)cc1`, the “growth rescue” value is 2.13%.

Take `O=S(=O)(Nc1ccc2nc(-c3cccc(Cl)c3)oc2c1)c1ccccc1`: the “growth rescue” value is 3.5%.

With `COc1ccc(-n2ccn(CC(=O)Nc3ccc(C)c(C)c3)c(=O)c2=O)cc1OC`, the “growth rescue” value was 9.26%.

`CCCCCn1c(=O)[nH]c2cc(C(=O)NCCN(C)CCCC)ccc2c1=O`: the “growth rescue” value is -5.05%.

As to `Cn1c(=O)n(Cc2c(F)cccc2Cl)c(=O)c2c1nc1n2CCN1c1ccc(F)cc1`, the “growth rescue” value was -7.14%.

On to `COCCN(Cc1ccco1)C(=O)Cn1ncc2c([nH]c3ccccc32)c1=O`, for which the “growth rescue” value is -11%.

Consider `COc1cccc(CNCc2c(C(=O)O)n(Cc3ccc(C)cc3)c3cc(C)ccc23)c1OC`, for which the “growth rescue” value was -3.13%.

For the compound `Cc1ccc(C)c(N2CCN(CCCNC(=O)Nc3ccc(Cl)cc3)CC2)c1`, the “growth rescue” value is -11.4%.

Turning to `Cc1ccc2nc(COc3cccc(NC(=O)c4cccc(Cl)c4)c3)cc(=O)n2c1`, the “growth rescue” value was 12.2%.

For `Cn1c(=O)cc(OCC(=O)N2CCN(c3ccccc3)CC2)c2ccccc21`, the “growth rescue” value was -11%.

In the case of `Cc1ccc(Cl)cc1N1CCN(C(=O)c2cccn3c(=O)c4cc(Cl)ccc4nc23)CC1`, the “growth rescue” value is -4.39%.

`CCc1cccc(C)c1Nc1c(-c2ccc(N(C)C)cc2)nc2ncccn12`: the “growth rescue” value was -13.7%.

For the compound `O=C(CSc1nccn1-c1ccc(F)cc1)Nc1cccc2ccccc12`, the “growth rescue” value is 14.4%.

On to `COc1ccc(-c2nc3ccccc3o2)cc1NC(=O)c1cc([N+](=O)[O-])ccc1N1CCOCC1`, for which the “growth rescue” value was -3.85%.

Regarding `COc1ccc(S(=O)(=O)c2cn(C)c3cc(N4CCCCC4)c(F)cc3c2=O)cc1`, the “growth rescue” value was -5.52%.

As for `COc1ccc(NS(=O)(=O)c2cc3c4c(c2)CC(=O)N4CCC3)cc1Cl`, the “growth rescue” value is -11.2%.

In the case of `COc1cc2c(cc1OC)C(COc1ccc(F)cc1)N(C(=O)c1ccccc1F)CC2` (configuration not stated), the “growth rescue” value was -9.29%.

On to `O=C(CSc1nnc(-c2ccccc2F)o1)Nc1cccc(C(F)(F)F)c1`, for which the “growth rescue” value is -0.988%.

On to `CCOc1ccccc1NC(=O)CSc1ncc(S(=O)(=O)c2ccc(C(C)(C)C)cc2)c(=O)[nH]1`, for which the “growth rescue” value is -6.06%.

As to `CCOc1ccc(CNC(=O)c2cccc(Nc3nc4ccccc4n4nnnc34)c2)cc1OC`, the “growth rescue” value was -3.48%.

With `O=C(NC1CCCCC1)c1ccc2c(c1)N(Cc1ccc(Cl)cc1)C(=O)c1ccccc1S2=O` (configuration not stated), the “growth rescue” value was 3.65%.

For the compound `CCOC(=O)c1ccc(NC(=O)c2c(NCc3cccc(OC)c3)sc3c2CCC3)cc1`, the “growth rescue” value is 0.166%.
